Assay results published in the supplement of paper PMC10646978.
± gives the standard deviation.

Tests used:
Settings in all cases: modulator concentration 10 µM
[1] = test system: RAW-Dual (murine macrophage reporter line); assay: NF-kB reporter (SEAP) activity fold change vs agonist alone; higher = enhanced NF-kB activity
Summary of the method: (§1)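 Overnight stimulation with a PRR agonist followed pre-incubation for 1 hour at 37 °C with compound at 10 μM final. This was done in RAW-Dual murine macrophage reporter cells seeded at 50 000 per well in 384-well plates. NF-κB (SEAP, QUANTI-Blue absorbance at 620 nm) and IRF (Lucia luciferase, QUANTI-Luc luminescence) were read from the supernatant. Each reporter's fold change relative to the mean agonist-only control on the same plate was averaged over replicate plates.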

[2] = test system: RAW-Dual (murine macrophage reporter line); assay: IRF reporter (Lucia luciferase) activity fold change vs agonist alone; higher = enhanced IRF activity
Summary of the method: as §1

[3] = test system: RAW-Dual (murine macrophage reporter line); assay: viability score (confluency relative to resting cells, overnight) (fraction); higher = more viable, active = viable (0.7 or more)
Summary of the method: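 Confluency was the readout: RAW-Dual macrophages were imaged with IncuCyte after an overnight exposure to compound at 10 μM final. IncuCyte software produced two masks over all imaged wells. The viability score expresses confluency against resting cells, and both masks had to exceed 70% of resting cells for a compound to meet the cutoff.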

[4] = agonist: CpG ODN 1826 0.5 ug/mL

Row | Structure (SMILES) | NF-kB reporter [1, 4] | NF-kB reporter ([1]; agonist: LPS 0.1 ug/mL) | NF-kB reporter ([1]; agonist: MPLA […]) | IRF reporter ([2]; agonist: 3'3'-cGAMP 10 ug/mL) | IRF reporter ([2]; agonist: LPS 0.1 ug/mL) | IRF reporter ([2]; agonist: MPLA […]) | viability score [3]
1 | Clc1cccc(C=Cc2nn3c(Cc4ccccc4)nnc3s2)c1 | 0.885 ± 0.04 | 0.927 ± 0.092 | 1.12 ± 0.06 | 0.86 ± 0.039 | 1.35 ± 0.24 | 1.44 ± 0.43 | 0.987 (active)
2 | Cc1ccc(OCCCOc2cccc3cccnc23)c(Br)c1 | 0.998 ± 0.071 | 1.01 ± 0.078 | 1.01 ± 0.027 | 0.829 ± 0.053 | 0.935 ± 0.13 | 0.981 ± 0.21 | 0.998 (active)
3 | CC(=O)N1CCC(Cn2ccc3cccnc32)CC1 | 1.04 ± 0.078 | 1.02 ± 0.11 | 0.996 ± 0.048 | 0.949 ± 0.035 | 0.957 ± 0.056 | 1.02 ± 0.11 | 0.994 (active)
4 | CCCOc1ccc(-c2ccc(-c3nc(Cc4ccc(OC)c(OC)c4)no3)cc2)cc1 | 0.763 ± 0.062 | 0.972 ± 0.046 | 1.04 ± 0.097 | 0.978 ± 0.048 | 1.08 ± 0.063 | 1.12 ± 0.12 | 1.01 (active)
5 | CC(Cc1ccc(O)c(O)c1)C(C)Cc1ccc(O)c(O)c1 (centres undefined) | 1.16 ± 0.31 | 0.645 ± 0.057 | 1.31 ± 0.094 | 0.0338 ± 0.0028 | 0.509 ± 0.062 | 0.544 ± 0.055 | 0.618 (inactive)
6 | c1ccc(OCc2nnc(-c3ccccc3)o2)cc1 | 1.15 ± 0.1 | 1.19 ± 0.09 | 1.14 ± 0.037 | 0.87 ± 0.078 | 0.937 ± 0.044 | 0.973 ± 0.076 | 0.999 (active)
7 | NC(=O)COc1ccc(Nc2nnc(-c3ccccc3)c3ccccc23)cc1 | 0.782 ± 0.083 | 0.806 ± 0.051 | 1.08 ± 0.093 | 0.747 ± 0.034 | 1.19 ± 0.069 | 1.23 ± 0.14 | 1.01 (active)
8 | CC1CCc2c(oc3ccc(NS(=O)(=O)c4ccc(F)cc4)cc23)C1 (centres undefined) | 0.607 ± 0.1 | 0.626 ± 0.075 | 0.918 ± 0.032 | 0.853 ± 0.035 | 0.643 ± 0.11 | 1.76 ± 0.23 | 0.144 (inactive)
9 | CCNC1(C(N)=O)CCN(c2ncnc3c2nc(-c2ccccc2Cl)n3-c2ccc(Cl)cc2)CC1.Cl | 1.24 ± 0.11 | 0.479 ± 0.038 | 0.674 ± 0.036 | 0.19 ± 0.0086 | 0.464 ± 0.13 | 0.484 ± 0.12 | 0.688 (inactive)
10 | CCN(CC)C(=O)N1CCN(C)CC1 [Prestw-284] | 1.02 ± 0.063 | 1.03 ± 0.064 | 0.96 ± 0.062 | 0.974 ± 0.034 | 1.41 ± 0.24 | 1.28 ± 0.14 | 0.99 (active)
11 | O=C1CN(C(=O)c2cc3ccccc3o2)c2ccccc2N1 | 1.1 ± 0.35 | 1.01 ± 0.052 | 1.21 ± 0.1 | 0.992 ± 0.035 | 1.03 ± 0.14 | 1.1 ± 0.14 | 0.998 (active)
12 | CN(C/C=C/C#CC(C)(C)C)Cc1cccc2ccccc12 | 0.812 ± 0.066 | 0.987 ± 0.059 | 1.08 ± 0.095 | 1.12 ± 0.055 | 1.24 ± 0.078 | 1.27 ± 0.12 | 1.01 (active)
13 | CCCC(C(=O)OCCN(CC)CC)(c1ccccc1)c1ccccc1.Cl | 0.851 ± 0.066 | 0.924 ± 0.11 | 0.978 ± 0.084 | 0.972 ± 0.055 | 1.03 ± 0.27 | 1.03 ± 0.39 | 1.02 (active)
14 | CCOC(=O)C1C(=O)C=C(C)C(C(=O)OCC)C1c1ccc(Br)cc1 (centres undefined) | 1.05 ± 0.083 | 1.01 ± 0.093 | 1.06 ± 0.07 | 1.17 ± 0.047 | 1.3 ± 0.17 | 1.25 ± 0.19 | 1 (active)
15 | CC1=CCC(C2Nc3ccccc3-c3nnc(SCc4ccc(C)cc4)nc3O2)CC1 (centres undefined) | 1.05 ± 0.13 | 1 ± 0.057 | 0.881 ± 0.053 | 0.978 ± 0.053 | 1.5 ± 0.1 | 1.22 ± 0.15 | 1.01 (active)
16 | O=C(NCC(O)c1ccc(C(F)(F)F)cc1)c1cc(Br)cs1 (centres undefined) | 0.931 ± 0.047 | 0.981 ± 0.077 | 0.865 ± 0.043 | 1.14 ± 0.058 | 1.21 ± 0.077 | 1.22 ± 0.14 | 0.66 (inactive)
17 | CCCCCCOc1ccc(N2C(=O)CC(N3CCN(Cc4ccc5c(c4)OCO5)CC3)C2=O)cc1 (centres undefined) | 0.919 ± 0.073 | 1.07 ± 0.075 | 0.9 ± 0.055 | 0.929 ± 0.032 | 1.38 ± 0.17 | 1.32 ± 0.12 | 0.991 (active)
18 | CNC(=O)c1cc(Oc2ccc(NC(=O)Nc3ccc(Cl)c(C(F)(F)F)c3)cc2)ccn1.Cc1ccc(S(=O)(=O)O)cc1 | 0.448 ± 0.038 | 0.8 ± 0.048 | 0.791 ± 0.072 | 0.246 ± 0.019 | 0.575 ± 0.047 | 0.513 ± 0.069 | 1.01 (active)
19 | CCOc1cc(C=C2SC(=S)N(CCS(=O)(=O)O)C2=O)ccc1O | 0.952 ± 0.087 | 1.04 ± 0.077 | 0.951 ± 0.15 | 0.925 ± 0.027 | 1.28 ± 0.14 | 0.997 ± 0.2 | 1.02 (active)
20 | CCCCS(=O)(=O)N[C@@H](Cc1ccc(OCCCCC2CCNCC2)cc1)C(=O)O.Cl.O | 1.2 ± 0.34 | 1.05 ± 0.057 | 0.987 ± 0.075 | 0.907 ± 0.035 | 1.14 ± 0.23 | 1.26 ± 0.12 | 0.99 (active)
21 | Nc1ccc(S(N)(=O)=O)cc1 | 1.1 ± 0.094 | 0.993 ± 0.069 | 1 ± 0.088 | 1.22 ± 0.27 | 0.933 ± 0.038 | 0.904 ± 0.072 | 0.994 (active)
22 | c1ccc2oc(SCCCCSc3nc4ccccc4o3)nc2c1 | 0.959 ± 0.15 | 1.06 ± 0.11 | 0.949 ± 0.089 | 0.821 ± 0.037 | 1.2 ± 0.12 | 1.4 ± 0.15 | 1 (active)
23 | CC(=NOCON=C(C)c1ccc(Cl)c(Cl)c1)c1ccc(Cl)c(Cl)c1 | 0.944 ± 0.057 | 0.993 ± 0.086 | 0.936 ± 0.07 | 0.974 ± 0.034 | 1.38 ± 0.14 | 1.18 ± 0.1 | 1.01 (active)
24 | CCOC(=O)C1=C(C)OC(N)=C(C#N)C1c1ccc(O)c(OCC)c1 (centres undefined) | 1.19 ± 0.075 | 1.04 ± 0.064 | 1.07 ± 0.099 | 0.939 ± 0.038 | 1.31 ± 0.12 | 1.16 ± 0.11 | 1.01 (active)
25 | COc1cc2ncnc(Nc3ccc(F)c(Cl)c3)c2cc1OCCCN1CCOCC1.Cl | 0.0798 ± 0.019 | 0.978 ± 0.06 | 1.08 ± 0.1 | 0.193 ± 0.015 | 0.835 ± 0.1 | 1.16 ± 0.11 | 0.592 (inactive)
26 | CCOc1ccc(S(=O)(=O)NCCn2nc(C3CC3)ccc2=O)cc1C | 1.01 ± 0.063 | 1.07 ± 0.12 | 1.04 ± 0.045 | 1.02 ± 0.051 | 0.993 ± 0.079 | 0.875 ± 0.15 | 0.982 (active)
27 | CC(C)NCC(O)COCCOc1ccc(C(C)(C)C)cc1.Cl (centres undefined) | 0.593 ± 0.039 | 1.06 ± 0.079 | 1.13 ± 0.079 | 0.569 ± 0.034 | 1.31 ± 0.14 | 1.57 ± 0.37 | 0.934 (active)
